These results are taken from the supplement of paper PMC8975748.

Structures can show the parent of a compound that is named as a salt.

The test deals with Saccharomyces cerevisiae BY4741 SeMeCo community. The experiment in a line: z-score of subpopulation abundance vs DMSO median, subpopulation auxotrophic for LUM; higher = larger share of this subpopulation than in DMSO controls. Particulars: 10 µM; 24 h; SM minimal medium; subpopulation (auxotrophy): LUM. In short, it runs like this: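 A Saccharomyces cerevisiae BY4741 community carried four plasmids, each restoring one auxotrophy and encoding a distinct fluorescent protein. It was pre-grown overnight to OD600 1.0, diluted to 0.3, and 70 µl was added to 384-well plates acoustically predosed with library drugs (10 µM final), then grown 24 h in minimal SM medium. Cells were paraformaldehyde-fixed and imaged by automated confocal microscopy, with single-auxotroph fluorescent strains setting thresholds and autofluorescence correction. Each subpopulation's abundance was scored as a z-score against the vehicle-well median.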
In the case of `CC(C)NC(=N)NC(=N)Nc1ccc(Cl)cc1` [Proguanil], the “z-score of subpopulation abundance” value is -0.3.

Take `Nc1nc(O)c2ncn(CCC(CO)CO)c2n1` [Penciclovir]: the “z-score of subpopulation abundance” value was -0.73.

Regarding `C=CC(C)(O)CCC=C(C)C` (centres undefined) [Linalool], the “z-score of subpopulation abundance” value is -0.39.

In the case of `O=C(N[C@H](CO)[C@H](O)c1ccc([N+](=O)[O-])cc1)C(Cl)Cl` [Chloramphenicol], the “z-score of subpopulation abundance” value was determined as 0.23.

On to `CCCN1CCCC[C@H]1C(=O)Nc1c(C)cccc1C` [Ropivacaine], for which the “z-score of subpopulation abundance” value is -0.83.

Take `Cc1onc(-c2ccccc2)c1-c1ccc(S(N)(=O)=O)cc1` [Valdecoxib]: the “z-score of subpopulation abundance” value is -0.21.

On to `CN1[C@@H]2CC[C@H]1C[C@@H](OC(=O)c1c[nH]c3ccccc13)C2` [Tropisetron], for which the “z-score of subpopulation abundance” value is 1.16.

Regarding `CC[C@H]1OC(=O)[C@H](C)[C@@H](O[C@H]2C[C@@](C)(OC)[C@@H](O)[C@H](C)O2)[C@H](C)[C@@H](O[C@@H]2O[C@H](C)C[C@H](N(C)C)[C@H]2O)[C@](C)(O)C[C@@H](C)/C(=N\OCOCCOC)[C@H](C)[C@@H](O)[C@]1(C)O` [Roxithromycin], the “z-score of subpopulation abundance” value turned out to be 0.55.

`COc1ccccc1N1CCN(CCCNc2cc(=O)n(C)c(=O)n2C)CC1` [Urapidil HCl]: the “z-score of subpopulation abundance” value was -0.71.

In the case of `O=C(O)c1cc(-c2ccc(F)cc2F)ccc1O` [Diflunisal], the “z-score of subpopulation abundance” value was -1.08.

As for `C=C[C@H]1CN2CC[C@H]1C[C@H]2[C@H](O)c1ccnc2ccc(OC)cc12` [Quinine HCl Dihydrate], the “z-score of subpopulation abundance” value was 0.52.

As to `Cc1nc(=O)c2cc(CN(C)c3ccc(C(=O)N[C@@H](CCC(=O)O)C(=O)O)s3)ccc2[nH]1` [Raltitrexed], the “z-score of subpopulation abundance” value was -2.16.

On to `CC(C)Cc1ccc(C(C)C(=O)O)cc1` (centres undefined) [Ibuprofen Lysine], for which the “z-score of subpopulation abundance” value was -2.47.

Regarding `CN(C)CCc1c[nH]c2ccc(C[C@H]3COC(=O)N3)cc12` [Zolmitriptan], the “z-score of subpopulation abundance” value was -0.64.

With `C[C@]12CC[C@@H]3c4ccc(O)cc4C[C@@H](CCCCCCCCC[S+]([O-])CCCC(F)(F)C(F)(F)F)[C@H]3[C@@H]1CC[C@@H]2O` (some centres undefined) [Fulvestrant], the “z-score of subpopulation abundance” value is 1.7.

Turning to `COc1ccc(NS(=O)(=O)c2ccc(N)cc2)nn1` [Sulfamethoxypyridazine], the “z-score of subpopulation abundance” value is -0.72.

Turning to `CNCCCN1c2ccccc2CCc2ccccc21` [Desipramine Hydrochloride], the “z-score of subpopulation abundance” value was -0.63.

`Oc1ccc([C@H]2COc3cc(O)ccc3C2)cc1` [Equol]: the “z-score of subpopulation abundance” value was -0.14.

With `Cc1[nH]c(=O)c(C#N)cc1-c1ccncc1` [Milrinone], the “z-score of subpopulation abundance” value is -0.06.

On to `CCN(CC)CCOC(=O)c1ccc(N)cc1` [Procaine], for which the “z-score of subpopulation abundance” value turned out to be 0.13.

On to `O=C(O)c1cc(/N=N/c2ccc(O)c(C(=O)O)c2)ccc1O` [Olsalazine Sodium], for which the “z-score of subpopulation abundance” value is -0.7.

For the compound `CCC(C)(Oc1ccc(C2(c3ccc(OC(C)(CC)C(=O)O)cc3)CCCCC2)cc1)C(=O)O` (centres undefined) [Clinofibrate], the “z-score of subpopulation abundance” value was -1.09.

For `CN(C)[C@@H]1C(=O)C(C(N)=O)=C(O)[C@@]2(O)C(=O)C3=C(O)c4c(O)ccc(Cl)c4[C@@H](O)[C@H]3C[C@@H]12` [Demeclocycline HCl], the “z-score of subpopulation abundance” value is -0.57.

With `COc1cc2c(cc1OC)C(=O)C(CC1CCN(Cc3ccccc3)CC1)C2` (centres undefined) [Donepezil], the “z-score of subpopulation abundance” value came out at 0.47.

In the case of `CCn1cc(C(=O)O)c(=O)c2cc(F)c(N3CCNCC3)nc21` [Enoxacin], the “z-score of subpopulation abundance” value was determined as 0.62.

Take `NC(=O)[C@@H]1CC[C@@H]2CN1C(=O)N2OS(=O)(=O)O` [Avibactam sodium]: the “z-score of subpopulation abundance” value came out at 0.46.

For `CN1[C@@H]2CC[C@H]1C[C@@H](OC(c1ccccc1)c1ccccc1)C2` [Benztropine mesylate], the “z-score of subpopulation abundance” value was -0.36.

`C#C[C@]1(O)CC[C@H]2[C@@H]3CCC4=CCCC[C@@H]4[C@H]3CC[C@@]21C` [Lynestrenol]: the “z-score of subpopulation abundance” value was -0.41.

As for `CC(C)(C)C(=O)OCOC(=O)[C@@H]1N2C(=O)[C@@H](/N=C/N3CCCCCC3)[C@H]2SC1(C)C` [Pivmecillinam hydrochloride], the “z-score of subpopulation abundance” value is -0.28.

In the case of `OC(c1ccccc1)(c1ccccc1)C12CC[N+](CCOCc3ccccc3)(CC1)CC2` [Umeclidinium bromide], the “z-score of subpopulation abundance” value was -0.49.

Turning to `OCc1ccccc1O[C@@H]1O[C@H](CO)[C@@H](O)[C@H](O)[C@H]1O` [Salicin], the “z-score of subpopulation abundance” value is 0.42.

On to `CN(C)CCc1c[nH]c2ccc(Cn3cncn3)cc12` [Rizatriptan Benzoate], for which the “z-score of subpopulation abundance” value is -0.44.

Turning to `OCCN(CCO)c1nc(N2CCCCC2)c2nc(N(CCO)CCO)nc(N3CCCCC3)c2n1` [Dipyridamole], the “z-score of subpopulation abundance” value is -4.38.

On to `Cn1nnnc1SCC1=C(C(=O)O)N2C(=O)[C@@H](NC(=O)[C@H](OC=O)c3ccccc3)[C@H]2SC1` [Cefamandole nafate], for which the “z-score of subpopulation abundance” value came to 0.16.

For `CC(=O)[C@@]1(O)CC[C@H]2[C@@H]3C[C@H](C)C4=CC(=O)CC[C@]4(C)[C@H]3CC[C@@]21C` [Medroxyprogesterone], the “z-score of subpopulation abundance” value was 0.93.

With `CC[N+](CC)(CC)CC` [Tetraethylammonium bromide], the “z-score of subpopulation abundance” value is 0.28.

Take `CCC1(c2ccccc2)C(=O)NCNC1=O` [Primidone]: the “z-score of subpopulation abundance” value worked out at 0.18.

Take `CCCCOc1cc(C(=O)OCCN(CC)CC)ccc1N` [Oxybuprocaine HCl]: the “z-score of subpopulation abundance” value turned out to be 0.25.

Turning to `C[N+]1(C)[C@@H]2CC[C@H]1C[C@@H](OC(=O)C(O)c1ccccc1)C2` (some centres undefined) [Homatropine Methylbromide], the “z-score of subpopulation abundance” value is -0.14.
